Data published in PubChem BioAssay (NCI).
The panel holds about 83,000 compounds, 20% with a hit somewhere; the sample as a whole holds those more often.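 96-well plates, one dose, 48 hours. Percent growth reported; active if below 10.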 Values without a mark were called inactive. Active and inactive are the calls of the source.

tested on: ACHN renal; assay: NCI-60 one-dose screen, 48 h (100 = growth as untreated, 0 = no growth, -100 = all killed); conditions: 10 µM unless noted

| Compound | growth |
| --- | --- |
| CCCCNC(=O)NS(=O)(=O)c1ccc(N2N=C(c3ccc(C)cc3C)CC2c2ccc(N(C)C)cc2)cc1 (configuration not stated) | 48.6% |
| O=C1Nc2ccccc2SC1c1ccccc1Cl (configuration not stated) | 115% |
| O=C(Nc1ccc(N2CCCCC2)c(Cl)c1)c1ccc(Br)o1 | 64.3% |
| C[C@@H]1CC[C@@H]2[C@@H]1[C@H](OC(=O)c1ccc3ccccc3c1)[C@]1(C3CCCCC3)C[C@@H](OC(=O)CO)[C@@]2(C)O1 | 7.83% (active) |
| COc1ccc(C(=O)/C=C/c2cc3c(c(OC)c2)OCC(=O)N3)cc1 | 46.3% |
| CO[C@H]1/C=C/O[C@@]2(C)Oc3c(C)c(O)c4c(c3C2=O)C(=O)C(/C=N/N(c2ccccc2)c2ccccc2)=C(NC(=O)/C(C)=C\C=C\[C@H](C)[C@H](O)[C@@H](C)[C@@H](O)[C@@H](C)[C@H](OC(C)=O)[C@@H]1C)C4=O | -33% (active) |
| COc1cc(NC(=O)c2cccc(-c3cc(=O)c4c(O)c(OC)c(OC)cc4o3)c2)cc(OC)c1OC | 16.3% |
| NC(N)=N/N=C/CO | 102% |
| CCOC(=O)c1sc2ccc(NCc3nc[nH]c3C)cc2c1NC(=O)c1cc(OC)c(OC)c(OC)c1 | 65.1% |
| CCCCCCCSc1ccc(C(=O)O)cc1 | 94.6% |
| COc1cc2oc(-c3cccc(C(=O)Nc4ccc(C)cc4)c3)cc(=O)c2c(OC)c1OC | 34.2% |
| Fc1ccc(Nc2nc3nonc3nc2Nc2ccc(F)cc2)cc1 | -15.9% (active) |
| C[C@@H]1C(=O)N(C[C@H](Cc2ccccc2)N(Cc2ccccc2)Cc2ccccc2)[C@]1(Cc1ccccc1)C(=O)OC(C)(C)C | 63.9% |
| Cc1ccc(-n2nnc(C3=NCCc4c3[nH]c3ccc(Cl)cc43)c2C)cc1 | 57.2% |
| COc1ccc(OC)c(/C=C2\COc3ccc(O)c(O)c3C2=O)c1 | 19.6% |
| CCOc1ccc2nc(-c3cccc(OCC(=O)NC(C)C)c3)nc(Nc3ccc(-c4cn[nH]c4)cc3)c2c1 | 7.49% (active) |
| CN(C)c1ccc(C#Cc2c(F)cccc2Cl)cc1 | 83.5% |
| Clc1ccc2[nH]c3c(NCCCN4CCOCC4)ncnc3c2c1 | 45.1% |
| Cc1nc(C)c(-c2nn3c(-c4cccc(F)c4)nnc3s2)s1 | 117% |

| Compound | growth |
| --- | --- |
| CC1(C)N=C(N)N=C(N)N1c1ccc(Cl)c(Cl)c1 | 28.4% |
| CCOc1cccnc1/C=N/NC(N)=S | 35.7% |
| COc1cc2oc(-c3cccc(C(=O)Nc4ccc(C#N)cc4)c3)cc(=O)c2c(O)c1OC | 38.7% |
| O=C1NCC(=O)N(Cc2ccco2)[C@H]1Cc1ccccc1 | 105% |
| O=C(Nc1ccccn1)[C@H](O)[C@@H](O)C(=O)N1CCOCC1 | 112% |
| CCOC(=O)Cc1csc2nc(-c3ccccc3)nn12 | 99.7% |
| CN(C)c1ccc(/C=C/c2c(F)cccc2F)cc1 | 92.7% |
| CCOc1cc(C2C(Cl)C(=O)N2n2cnnc2)ccc1O (configuration not stated) | 96.7% |
| Nc1ccn(C2OC(F)(CO)C(O)C2F)c(=O)n1 (configuration not stated) | 2.4% (active) |
| CC(=O)C(C(C)=O)c1nc2sc3cc(Cl)ccc3n2c(=N)c1C#N | 84% |
| O=C(CC1Sc2ccccc2NC1=O)NNc1ccc(F)cc1 (configuration not stated) | 56.4% |
| CN(C)c1ccc2cc(-c3ccc(Cl)c(Cl)c3)c(N)nc2c1 | 52.3% |
| Nc1c(C(=O)Nc2ccccc2)sc2nc3c(cc12)CCCCCC3 | 26.5% |
| O=C(Nc1cccc2[nH]c(C(F)(F)F)nc12)c1cc(Cl)ccc1Cl | 48.1% |
| NC(=S)N/N=C/C(=O)O | 91.2% |
| COc1cc(/C=C2\C=C(c3ccccc3)N(CCc3ccccc3)C2=O)cc(OC)c1OC | 30.9% |
| C(=C\c1nc2ccccc2[nH]1)/c1nc2ccccc2[nH]1 | 93.3% |
| CCC(=O)OC1=C(C)SC2=NC(c3ccc(Cl)c(Cl)c3)=CC(c3cc(OC)c(OC)c(OC)c3)N21 (configuration not stated) | 102% |
| C=C(Cl)COC(=O)C(C)(C)O | 105% |

tested on: CAKI-1 renal; assay: as above; conditions: 10 µM unless noted

| Compound | growth |
| --- | --- |
| CCCCNC(=O)NS(=O)(=O)c1ccc(N2N=C(c3ccc(C)cc3C)CC2c2ccc(N(C)C)cc2)cc1 (configuration not stated) | 63% |
| O=C1Nc2ccccc2SC1c1ccccc1Cl (configuration not stated) | 71.9% |
| O=C(Nc1ccc(N2CCCCC2)c(Cl)c1)c1ccc(Br)o1 | 94.8% |
| Nc1ccc(CCCCc2ccccc2)c(Cl)c1 | 83.8% |
| C[C@@H]1CC[C@@H]2[C@@H]1[C@H](OC(=O)c1ccc3ccccc3c1)[C@]1(C3CCCCC3)C[C@@H](OC(=O)CO)[C@@]2(C)O1 | -31% (active) |
| COc1ccc(C(=O)/C=C/c2cc3c(c(OC)c2)OCC(=O)N3)cc1 | 20.8% |
| CO[C@H]1/C=C/O[C@@]2(C)Oc3c(C)c(O)c4c(c3C2=O)C(=O)C(/C=N/N(c2ccccc2)c2ccccc2)=C(NC(=O)/C(C)=C\C=C\[C@H](C)[C@H](O)[C@@H](C)[C@@H](O)[C@@H](C)[C@H](OC(C)=O)[C@@H]1C)C4=O | -4.42% (active) |
| COc1cc(NC(=O)c2cccc(-c3cc(=O)c4c(O)c(OC)c(OC)cc4o3)c2)cc(OC)c1OC | 62.5% |
| NC(N)=N/N=C/CO | 99.4% |
| CCOC(=O)c1sc2ccc(NCc3nc[nH]c3C)cc2c1NC(=O)c1cc(OC)c(OC)c(OC)c1 | 96% |
| CCCCCCCSc1ccc(C(=O)O)cc1 | 103% |
| COc1cc2oc(-c3cccc(C(=O)Nc4ccc(C)cc4)c3)cc(=O)c2c(OC)c1OC | 2.16% (active) |
| Fc1ccc(Nc2nc3nonc3nc2Nc2ccc(F)cc2)cc1 | -8.48% (active) |
| C[C@@H]1C(=O)N(C[C@H](Cc2ccccc2)N(Cc2ccccc2)Cc2ccccc2)[C@]1(Cc1ccccc1)C(=O)OC(C)(C)C | 55.2% |
| Cc1ccc(-n2nnc(C3=NCCc4c3[nH]c3ccc(Cl)cc43)c2C)cc1 | 56.1% |
| COc1ccc(OC)c(/C=C2\COc3ccc(O)c(O)c3C2=O)c1 | 31.2% |
| CCOc1ccc2nc(-c3cccc(OCC(=O)NC(C)C)c3)nc(Nc3ccc(-c4cn[nH]c4)cc3)c2c1 | 27.7% |
| CN(C)c1ccc(C#Cc2c(F)cccc2Cl)cc1 | 82.4% |
| Clc1ccc2[nH]c3c(NCCCN4CCOCC4)ncnc3c2c1 | 75.9% |
| Cc1nc(C)c(-c2nn3c(-c4cccc(F)c4)nnc3s2)s1 | 103% |

| Compound | growth |
| --- | --- |
| CC1(C)N=C(N)N=C(N)N1c1ccc(Cl)c(Cl)c1 | 60.8% |
| CCOc1cccnc1/C=N/NC(N)=S | 29% |
| COc1cc2oc(-c3cccc(C(=O)Nc4ccc(C#N)cc4)c3)cc(=O)c2c(O)c1OC | 85.2% |
| O=C1NCC(=O)N(Cc2ccco2)[C@H]1Cc1ccccc1 | 97.4% |
| O=C(Nc1ccccn1)[C@H](O)[C@@H](O)C(=O)N1CCOCC1 | 105% |
| CCOC(=O)Cc1csc2nc(-c3ccccc3)nn12 | 111% |
| CN(C)c1ccc(/C=C/c2c(F)cccc2F)cc1 | 94.6% |
| CCOc1cc(C2C(Cl)C(=O)N2n2cnnc2)ccc1O (configuration not stated) | 85.3% |
| Nc1ccn(C2OC(F)(CO)C(O)C2F)c(=O)n1 (configuration not stated) | 35.6% |
| CC(=O)C(C(C)=O)c1nc2sc3cc(Cl)ccc3n2c(=N)c1C#N | 85.7% |
| O=C(CC1Sc2ccccc2NC1=O)NNc1ccc(F)cc1 (configuration not stated) | 69% |
| CN(C)c1ccc2cc(-c3ccc(Cl)c(Cl)c3)c(N)nc2c1 | 39.5% |
| Nc1c(C(=O)Nc2ccccc2)sc2nc3c(cc12)CCCCCC3 | 42% |
| O=C(Nc1cccc2[nH]c(C(F)(F)F)nc12)c1cc(Cl)ccc1Cl | 31.3% |
| NC(=S)N/N=C/C(=O)O | 88.5% |
| COc1cc(/C=C2\C=C(c3ccccc3)N(CCc3ccccc3)C2=O)cc(OC)c1OC | 80.1% |
| C(=C\c1nc2ccccc2[nH]1)/c1nc2ccccc2[nH]1 | 96.6% |
| CCC(=O)OC1=C(C)SC2=NC(c3ccc(Cl)c(Cl)c3)=CC(c3cc(OC)c(OC)c(OC)c3)N21 (configuration not stated) | 87.8% |
| C=C(Cl)COC(=O)C(C)(C)O | 94.6% |
